# Bioassay records (PubChem)
# Hits are enriched below; roughly 12% of the tested compounds scored in any of these assays.
# G9a inh – G9a (human) methyltransferase inhibition; Q96KQ7; Potency, µM (highest dose often 102 µM), inactives show at the highest dose activity, negative = inhibition, hits mostly inhibitors; G9a H3K9 monomethylation, AlphaScreen, 2 h; 350,000 tested, 8.8% active; further: on the % scale 0 is the no-effect control and ±100 the full control effect; nearly all actives have a fitted effect of over 75% in size
#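 G9a (20 nM) preincubated 15 min RT with compounds, then 500 nM biotinylated H3K9 peptide and 20 uM SAM added; 2 h RT reaction. Monomethyl-H3K9 product detected by AlphaScreen with anti-H3K9me1 antibody, streptavidin donor and anti-rabbit IgG acceptor beads.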
# HP1b chromo inh – blocks HP1-beta chromodomain binding to methylated histone tails; AlphaScreen HP1-beta / biotin-H3K9me3 peptide binding; 390,000 tested, 0.56% active; Potency, µM (titrated, usually from 114 µM), inactives show at the highest dose activity change, negative = inhibition, usual class: inhibitors; further: nearly all actives have a fitted effect of over 70% in size
#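 AlphaScreen: HP1-beta (50 nM) preformed 30 min with biotin-H3(1-18)K9me3 peptide (50 nM) in PBS pH 7.4, 0.01% Tween-20. Compound added for 30 min at RT, then streptavidin donor/nickel chelate acceptor beads (10 ug/mL) for 30 min.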
# PLK1 PBD block – PLK1 (human) polo-box domain binding inhibition; 360,000 tested, 2.8% active; Potency, µM, for the others: max response, negative = inhibition, hits mostly inhibitors; P53350; Plk1 PBD binding of FITC phosphopeptide, fluorescence polarization; further: series mostly up to about 57 µM; on the % scale 0 is the no-effect control and ±100 the full control effect; nearly all actives have a fitted effect of over 65% in size
# JMJD2A Tudor – JMJD2A Tudor domain (human) inhibition. Potency, µM (top dose mostly 114 µM), for inactives: top-dose activity change, negative = inhibition, usual class: inhibitors. AlphaScreen JMJD2A-Tudor / H3K4me3 peptide binding. O75164. 390,000 tested, 4.4% active; further: on the % scale 0 is the no-effect control and ±100 the full control effect; nearly all actives have a fitted effect of over 50% in size
# Target sequence (O75164 whole entry, looked up, the tested form may be a part): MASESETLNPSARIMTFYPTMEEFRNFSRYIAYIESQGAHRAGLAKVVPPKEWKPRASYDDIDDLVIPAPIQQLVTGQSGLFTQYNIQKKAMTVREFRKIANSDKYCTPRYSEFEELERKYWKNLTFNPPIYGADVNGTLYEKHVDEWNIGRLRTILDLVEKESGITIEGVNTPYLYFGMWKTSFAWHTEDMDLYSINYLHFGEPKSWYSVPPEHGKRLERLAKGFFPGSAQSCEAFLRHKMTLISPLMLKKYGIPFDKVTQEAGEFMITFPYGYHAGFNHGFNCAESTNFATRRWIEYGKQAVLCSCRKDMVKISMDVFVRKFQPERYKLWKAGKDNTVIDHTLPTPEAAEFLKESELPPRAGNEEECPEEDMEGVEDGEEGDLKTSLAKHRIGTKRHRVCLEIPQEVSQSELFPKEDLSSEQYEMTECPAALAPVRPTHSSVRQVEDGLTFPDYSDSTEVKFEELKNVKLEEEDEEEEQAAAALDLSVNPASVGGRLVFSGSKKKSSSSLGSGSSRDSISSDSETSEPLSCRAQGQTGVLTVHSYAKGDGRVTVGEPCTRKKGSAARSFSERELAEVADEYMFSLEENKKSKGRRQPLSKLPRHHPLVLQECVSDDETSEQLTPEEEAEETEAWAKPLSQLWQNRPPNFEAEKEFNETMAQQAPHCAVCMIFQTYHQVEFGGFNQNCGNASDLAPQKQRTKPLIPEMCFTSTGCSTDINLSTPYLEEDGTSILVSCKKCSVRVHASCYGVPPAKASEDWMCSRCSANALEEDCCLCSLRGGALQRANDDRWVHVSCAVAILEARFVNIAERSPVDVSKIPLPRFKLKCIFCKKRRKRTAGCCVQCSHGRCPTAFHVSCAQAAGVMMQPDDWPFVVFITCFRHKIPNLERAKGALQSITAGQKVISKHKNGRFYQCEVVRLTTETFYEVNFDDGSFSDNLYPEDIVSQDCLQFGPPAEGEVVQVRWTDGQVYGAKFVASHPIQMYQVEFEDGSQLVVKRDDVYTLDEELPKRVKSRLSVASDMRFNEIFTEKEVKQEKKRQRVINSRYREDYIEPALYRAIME
# BAZ2B inh – blocks human BAZ2B | AlphaScreen BAZ2B-H3K14Ac peptide displacement | Potency, µM (series often up to 114 µM), without a hit: top-dose activity change, negative = inhibition, most hits filed as inhibitors | 360,000 tested, 4.4% active | AID 504333; further: on the % scale 0 is the no-effect control and ±100 the full control effect; nearly all actives have a fitted effect of over 60% in size
#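 BAZ2B 50 nM plus b-H3(5-23)K14Ac 50 nM, PBS pH 7.4/0.01% Tween-20, 30 min RT; compound added (max 110 uM), 30 min RT; streptavidin donor/Ni-chelate acceptor beads 10 ug/mL final, 20 min dark; AlphaScreen read.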
# Sfp PPTase inh – inhibitors of Bacillus subtilis Sfp phosphopantetheinyl transferase | 310,000 tested, 3.5% active | AID 1490 | Potency, µM, for inactives: largest response in the series, negative = inhibition, hits mostly inhibitors | Biochemical Sfp PPTase activity, qHTS;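 further: the enzyme is Sfp with the accession as filed and its product quenches rhodamine fluorescence; 0% = enzyme reaction without inhibitor and -100% = no enzyme wells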
#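 Sfp 15 nM + cpd, 15 min RT; start w/ rhodamine-CoA 5 uM, BHQ-2-YbbR 12.5 uM (final); 50 mM Hepes pH 7.6, 10 mM MgCl2, 0.01% NP-40, 0.01% BSA; read 525/598 nm at 0 and 30 min.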
# * = called active by the depositor; ? = inconclusive; / = no result given; [ ] = remark or other dose. The call rests on the fitted dose curve; in most records, active means well fitted curve in the direction sought with a large enough effect; inconclusive means small, poorly fitted or top-dose-only effect, or another doubt; inactive means no such curve, though single readings can be large; an effect the other way counts as inactive or inconclusive. Potency means the concentration at half of the fitted maximal effect.
SMILES,G9a inh,HP1b chromo inh,PLK1 PBD block,JMJD2A Tudor,BAZ2B inh,Sfp PPTase inh
CCN(CC)CCCOc1nc(C)nc2c1oc1ccccc12,35µM*,18%,-2%,-19%,?,10%
O=C(Nc1ccc2oc(-c3cccc4ccccc34)nc2c1)c1ncn[nH]1,-26%[59 µM],45%,-4%,9%,-10%,-7%
CCOc1ccc(NC(=O)COC(=O)CCN2C(=O)C3CC=CCC3C2=O)cc1OCC (stereo not given),4µM*,-21%,7%,?,?,/
COc1ccccc1NS(=O)(=O)c1cc(NC(=O)C(C)(C)C)ccc1N1CCOCC1,7%[0.501 µM],22%,-1%,-6%,4%,/
CCc1ccc(-c2cc(C)no2)cc1S(=O)(=O)NCCCN1CCN(c2ccccc2)CC1,?,0%,-2%,?,?,10%
CCOc1ccc(CC(=O)Nc2ccc3nc(N4CCCCC4)cc(C)c3c2)cc1OCC,-12%[59 µM],22%,/,-22%,-10%,/
CCN(CC)S(=O)(=O)c1cccc(-n2c(O)c(C=Nc3ccccc3C(=O)O)c3ccccc3c2=O)c1,-49%[59 µM],-3%,24µM*,-22%[11.4 µM],-38%,2%
Cc1nc2nc(NC(=O)c3ccc(Cl)cc3)[nH]n2c(=O)c1Cc1ccccc1,-23%[59 µM],21%,/,-27%,-36%,/
CC(=O)NC1C(=O)N=C(SC(C)C(=O)Nc2cccc(Cl)c2)NC1=O (stereo not given),5%[12.7 µM],33%,-2%,-5%,-8%,-2%
CCOC(=O)c1ccccc1NCN1C(=O)CSC1=O,-5%[59 µM],41%,0%,-1%,-6%,-3%
O=S(=O)(Cc1ccccc1)Nc1ccc(Br)cn1,71µM*,63%,-10%,-3%,-14%,33%
Clc1cccc(OCCCCN2CCCCC2)c1,?,?,-14%,22µM*,56µM*,-13%
CCOC(=O)c1c(N)sc2c1C1CCN2CC1,79µM*,-3%,-5%,-32%,-39%,1%
O=C(NC1CCCCC1)c1cnn2c(C(F)(F)F)cc(-c3ccco3)nc12,-5%[59 µM],20%,?,-21%,7%,-24%
COc1ccc(CCNC(=O)C2CCN(S(=O)(=O)c3c(C)noc3/C=C/c3ccc(C)cc3)CC2)cc1OC,-2%[59 µM],26%[57 µM],/,1%,-1%,/
C[C@H](CCC(=O)NCC(=O)O)C1CC[C@H]2C3CC[C@@H]4C[C@H](O)CC[C@]4(C)C3C[C@H](O)[C@]12C (stereo not given in full),31%[59 µM],/,/,/,/,7%
CCOC(=O)C1=C(O)/C(=C/c2cc(OC)c(OC)c(OC)c2)N=C1C,9%[0.0925 µM],27%,-10%,-12%,-10%,89µM*
CCOc1ccc(-n2c(Cc3cc(=O)[nH]c(=O)[nH]3)nnc2SCc2cccnc2)cc1,56µM*,/,/,/,-1%,13%
CCOC(=O)C1=C(COC(=O)/C=C/c2cccc(OC)c2)NC(=O)NC1C (stereo not given),23%[12.7 µM],7%,2%,-7%,-5%,-20%
CCCC(=O)OCCNc1cc(Sc2nc3ccccc3[nH]2)c2nonc2c1[N+](=O)[O-],?,?,1.9µM*,79µM*,?,10µM*
CC(C(=O)N1CCN(C=O)CC1)N1C(=O)c2ccccc2C1=O (stereo not given),22%,4%,19µM*,-29%[11.4 µM],11%,6%
Cc1ccc(C(=O)NCc2n[nH]c(=S)n2-c2ccccc2)cc1[N+](=O)[O-],10µM*,-2%,-6%,14µM*,-23%,7%
Cc1ccc(S(=O)(=O)NC(=O)Nc2ccc(C)cn2)cc1,-6%,10%[57 µM],?,-19%,-9%,-1%
Cc1cc2occ(CC(=O)NCc3cccs3)c2cc1C(C)C,-13%[59 µM],22%,-13%,-7%,3%,1%
Cc1ccc(C)c(S(=O)(=O)NCC(c2ccc3c(c2)OCO3)N2CCOCC2)c1 (stereo not given),0%,14%,27%,-17%,12%,/
CCCCn1c(=O)c2[nH]c(C34CC5CC(CC3C5)C4)nc2n(CCCO)c1=O,27%[59 µM],/,/,/,/,-2%
O=C(Cn1cc([N+](=O)[O-])cn1)Nc1ccc(Cn2cc(Br)cn2)cc1,2.2µM*,20%,3%,-6%,-38%,1%
